Test results published in PubChem BioAssay (EPA / NIEHS).
Active and inactive are the calls of the source. Rule for the calls: active = hit-call score of the fitted dose curve at least 0.9, where 1 is the maximum; inactive = score below 0.9.

Assay: ATG_Ets_CIS: Attagene CIS-FACTORIAL HepG2 Assay for human Erythroblast Transformation Specific (ETS) (AID 2282941)
Conditions: HepG2 ETS cis-reporter transcription, actives raise or lower the signal
Description: ATG_CIS is a cell-based, multiplexed-readout assay that uses HepG2, a human liver cell line, with measurements taken at 24 hours after chemical dosing in a 24-well plate.ATG_Ets_CIS is one of 52 assay component(s) measured or calculated from the ATG_CIS assay. It is designed to make measurements of mRNA induction, a form of inducible reporter, as detected with fluorescence intensity signals by Reverse transcription polymerase chain reaction (RT-PCR) and Capillary electrophoresis technology.Data from the assay component ATG_Ets_CIS was analyzed into 1 assay endpoint. This assay endpoint, ATG_Ets_CIS, was analyzed with bidirectional fitting relative to DMSO as the negative control and baseline of activity. Using a type of inducible reporter, measures of mRNA for gain or loss-of-signal activity can be used to understand the reporter gene at the transcription factor-level as they relate to the gene ETS1. Furthermore, this assay endpoint can be referred to as a primary readout, because this assay has produced multiple assay endpoints where this one serves a reporter gene function. To generalize the intended target to other relatable targets, this assay endpoint is annotated to the dna binding intended target family, where the subfamily is winged helix-turn-helix.
Human liver HepG2 cells are transiently transfected with multiple reporter transcription units (MRTUs) in 6-well plates using FuGene 6 reagent (Roche; 3 ml FuGene/1 mg DNA). The MRTU constructs are regulated by a cis-regulating element (promoter). […] A major difference between the CIS and TRANS system is that in CIS activities of endogenous TFs are measured, whereas the TRANS assay evaluates changes in activities of exogenous, chimeric NR-Gal4 proteins. […] At the end of 24 hour incubation, total RNA was isolated using TriZol reagent (Invitrogen). The isolated RNA is then reverse-transcribed using oligo(dT) primer and Mo-MLV reverse transcriptase (Invitrogen) with DNAse I (Ambion) treatment for 30 min. The one-tenth of the produced cDNA was amplified by PCR using Taq DNA polymerase (Invitrogen) and two reporter sequence-specific primers. The PCR products were fluorescently labeled by primer extension with 6-arboxyfluorescein (6-FAM) 5'-labeled reporter sequence-specific primer (2 min at 95 C, 20 s at 68 C and 10 min at 72 C) and these products were digested with 5U of HpaI (New England Biolabs) for 2h at 37 C. The fragments were purified using Qiaquick PCR columns (Qiagen), analyzed on an ABI 3130xL genetic analyzer (Applied Biosystems) with peak positions identified by using a set of X-rhodamine (ROX)-labeled MapMarker1000 molecular weight standards (BioVentures). The raw capillary electrophoresis data was processed using Attagraph software (Attagene).

Question: For `CCCc1ccccc1O`, which outcome is on record?
Answer: inactive

Question: Which outcome does the source give for `COc1cc(C)cc(O)c1` here?
Answer: inactive

Question: Which outcome does the source give for `C=C(C)C(=O)O` here?
Answer: inactive

Question: Which outcome does the source give for `CSc1nnc(C(C)(C)C)c(=O)[nH]1` here?
Answer: inactive

Question: With `CC(=O)OCCC(C)CC(C)(C)C` (stereo not given) as the molecule, how does the outcome read?
Answer: inactive

Question: Which outcome does the source give for `O=C(Nc1ccccc1)c1cc([N+](=O)[O-])ccc1Cl` here?
Answer: inactive

Question: Which outcome does the source give for `O=C(O)C[C@H](O)C[C@H](O)/C=C/c1c(C2CC2)nc2ccccc2c1-c1ccc(F)cc1` here?
Answer: inactive

Question: For `CCCC/C=C\CCCCCCCCCC=O`, which outcome is on record?
Answer: inactive

Question: Which outcome does the source give for `CC[C@]12CCCN3CCc4c(n(c5ccccc45)[C@@](O)(C(=O)OC)C1)[C@@H]32` here?
Answer: inactive

Question: With `CC(C)(CO)[N+](=O)[O-]` as the molecule, how does the outcome read?
Answer: inactive

Question: With `CC1CCC(C(C)(C)O)CC1` (stereo not given) as the molecule, how does the outcome read?
Answer: inactive

Question: With `O=c1oc(=O)c2cc3c(=O)oc(=O)c3cc12` as the molecule, how does the outcome read?
Answer: inactive

Question: For `CCN(CC)c1ccc(C(=C2C=CC(=[N+](CC)CC)C=C2)c2ccc(S(=O)(=O)O)cc2S(=O)(=O)[O-])cc1`, which outcome is on record?
Answer: inactive

Question: For `OCc1cccnc1`, which outcome is on record?
Answer: inactive

Question: For `O=C1NC(=O)c2ccccc21`, which outcome is on record?
Answer: inactive

Question: With `Cc1cccc(C)c1[N+](=O)[O-]` as the molecule, how does the outcome read?
Answer: inactive

Question: With `O=C(O)c1snc(Cl)c1Cl` as the molecule, how does the outcome read?
Answer: inactive

Question: With `CCCCCCOC(=O)CC` as the molecule, how does the outcome read?
Answer: inactive

Question: With `CCC(C(=O)NC(N)=O)c1ccccc1` (stereo not given) as the molecule, how does the outcome read?
Answer: inactive

Question: With `CCN(CC)CCOC(=O)c1ccc(N)cc1` as the molecule, how does the outcome read?
Answer: inactive

Question: Which outcome does the source give for `CC(=O)Nc1ccc(CC(=O)O)cc1` here?
Answer: inactive

Question: Which outcome does the source give for `CCCC(=O)c1cc(O)c(O)cc1O` here?
Answer: inactive

Question: For `CCCCC/C=C/C=C/C=O`, which outcome is on record?
Answer: inactive

Question: With `CC(=O)O[C@H](CC(=O)[O-])C[N+](C)(C)C` as the molecule, how does the outcome read?
Answer: inactive

Question: For `O=C1CCc2ccccc2O1`, which outcome is on record?
Answer: inactive

Question: Which outcome does the source give for `N#Cc1ccc(CC(=NNC(=O)Nc2ccc(OC(F)(F)F)cc2)c2cccc(C(F)(F)F)c2)cc1` here?
Answer: inactive

Question: With `COc1c(Cl)c(Cl)c(Cl)c(Cl)c1Cl` as the molecule, how does the outcome read?
Answer: inactive

Question: For `CCOC(=S)SSC(=S)OCC`, which outcome is on record?
Answer: inactive

Question: With `CC1CC(OC(=O)c2ccccc2O)CC(C)(C)C1` (stereo not given) as the molecule, how does the outcome read?
Answer: inactive

Question: Which outcome does the source give for `Cc1ccc(C=O)s1` here?
Answer: inactive

Question: Which outcome does the source give for `CN1[C@@H]2CC(OC(=O)[C@H](CO)c3ccccc3)C[C@H]1[C@@H]1O[C@@H]12` (stereo not given in full) here?
Answer: inactive

Question: Which outcome does the source give for `CC(C)C(C)(C)C(C)(C)C(C)(C)S` here?
Answer: inactive

Question: For `C/C=C(\C)C(=O)OCc1ccccc1`, which outcome is on record?
Answer: inactive

Question: With `C#C[C@]1(O)CC[C@H]2[C@@H]3CCC4=Cc5oncc5C[C@]4(C)[C@H]3CC[C@@]21C` as the molecule, how does the AC50 read?
Answer: 26.1 µM (active)

Question: Which outcome does the source give for `CC(C)=CCC[C@H](C)CC=O` here?
Answer: inactive

Question: For `Nc1cc(N)cc(C(=O)O)c1`, which outcome is on record?
Answer: inactive

Question: Which outcome does the source give for `CC1(C)[C@H](C(=O)OCc2cccc(Oc3ccccc3)c2)[C@@H]1C=C(Cl)Cl` here?
Answer: inactive

Question: Which AC50 does the source give for `C=CC(C)(O)CCC=C(C)CCC=C(C)C` (stereo not given) here?
Answer: 164 µM (active)

Question: For `CCCCN`, which outcome is on record?
Answer: inactive

Question: Which outcome does the source give for `CC(=O)/C=C/C1=C(C)CCCC1(C)C` here?
Answer: inactive
